A selection: hits, their analogues and other compounds. The true share with any hit is near 32%.
PostGolgi ctrl: inhibits growth of the yeast control strain | efflux-deficient yeast background strain, growth absorbance A615, 16 h | inhibition, % at 10 µM | AID 738 | 98,000 compounds, 5% hits
CYP2C9 activ: increases human cytochrome P450 2C9 activity. recombinant CYP2C9, luciferin-H conversion, luminescence; stronger effect = higher value; factor 1 = untreated enzyme, 0 = blocked. activation factor at 5 µM. 96,000 compounds, 1.4% hits;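 active = activation factor of 2 or more for CYP2C9 at a 5 µM dose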;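 note: 0 = sulfaphenazole-blocked wells and 1 = vehicle-only wells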
Target sequence (P11712 whole entry, looked up): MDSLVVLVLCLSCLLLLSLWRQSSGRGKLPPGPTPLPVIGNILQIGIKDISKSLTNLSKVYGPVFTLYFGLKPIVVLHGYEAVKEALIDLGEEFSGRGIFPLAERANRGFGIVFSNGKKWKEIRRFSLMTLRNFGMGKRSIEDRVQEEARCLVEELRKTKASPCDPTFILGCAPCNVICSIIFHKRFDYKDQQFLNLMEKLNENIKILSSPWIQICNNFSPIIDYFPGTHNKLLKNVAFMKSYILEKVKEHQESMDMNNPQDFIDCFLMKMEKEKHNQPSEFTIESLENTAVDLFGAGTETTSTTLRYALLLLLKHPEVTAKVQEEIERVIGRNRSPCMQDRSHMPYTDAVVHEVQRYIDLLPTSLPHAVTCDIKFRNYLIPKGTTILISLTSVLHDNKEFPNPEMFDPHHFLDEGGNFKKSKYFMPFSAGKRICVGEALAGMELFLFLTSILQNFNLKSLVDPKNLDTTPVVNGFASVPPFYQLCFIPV
CYP2C19 inh: inhibitors of human CYP2C19; P33261; 96,000 compounds, 21% hits; CYP2C19 Supersomes, luciferin-H EGE luminescence, 30 min; AID 778; inhibition, % at 5 µM;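 active = CYP2C19 inhibition above a set limit at 5 µM in the primary screen, cut at about 50% in these data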;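 note: plate controls were negative control wells for no effect and 2.5 mM tranylcypromine positive control for full effect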
CYP2C19 act: activators of human cytochrome P450 2C19; recombinant CYP2C19, luciferin-H EGE luminescence; stronger effect = higher value; 0 = fully inhibited enzyme, 1 = untreated enzyme; activation factor at 5 µM; 96,000 tested, under 10 active; AID 1025;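 active = activation factor of at least 2 at 5 µM in the primary screen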;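 note: 0 = wells with 2.5 mM tranylcypromine and 1 = vehicle-only wells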
CYP2C9 inh: inhibitors of human CYP2C9. inhibition, % at 5 µM. 96,000 compounds, 20% hits. AID 777. CYP2C9 Supersomes, luciferin-H conversion, luminescence. P11712;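 active = blocking of liver enzyme CYP2C9 beyond about 50% at 5 µM, limit read from the data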
PostGolgi yeast: growth inhibition of a yeast mutant, post-Golgi transport screen | post-Golgi transport phenotypic cell assay | inhibition, % at 10 µM | 98,000 compounds, 0.9% hits | AID 739;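 note: yeast cells grown in 1536-well plates; yeast grown about 18 h at 30C before absorbance read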
Starred values were filed as active, the others as inactive; . = no result given. Cut-off read from the data, not from the text of the source, unless noted: active = inhibition above about 30%; inactive = the rest.

SMILES	PostGolgi ctrl	CYP2C9 activ	CYP2C19 inh	CYP2C19 act	CYP2C9 inh	PostGolgi yeast
CCC(C)(C(=O)NC1CCCCC1)N(Cc1ccco1)C(=O)c1cnccn1 (configuration not stated)	0	0.9	13	0.9	6	2
CCc1cc2c(=O)c(-c3cnn(-c4ccccc4)c3)c(C)oc2c(CN2CCCCC2)c1O	4	0.7	46	0.5	28	5
Cc1ccc(Cl)cc1N1CCN(Cc2nnnn2Cc2ccco2)CC1	38*	0.1	77*	0.2	93*	4
COc1ccccc1NC(=O)CN1CCN(c2ccc(Cl)cc2)CC1	32*	0.7	41	0.6	32	1
COC(=O)Nc1sc2c(c1C(=O)N1CCOCC1)CCC(C)C2 (configuration not stated)	-4	1.1	1	1	-8	10
CC1(C)NC(=O)N(CCOCCOc2ccccc2)C1=O	5	0.8	48	0.5	18	-5
Cc1oc2c(c1C(=O)c1ccc(Cl)cc1)C(=O)C(=O)c1ccccc1-2	58*	0.8	28	0.7	22	45*
CCOCCCN1CC(C(=O)NCCc2ccc(C)cc2)CC1=O (configuration not stated)	4	0.8	-8	1.1	22	8
COC(=O)C1=C(C)OC(N)=C(C#N)C1c1c(C)nn(-c2ccccc2)c1Cl (configuration not stated)	30	0	97*	0	96*	0
CCOc1ccccc1C(=O)NCC(=O)OCC(=O)c1ccc2c(c1)OCCO2	0	1.7	-5	1	-68	2
O=C(c1cccs1)N1CCC(c2nc(-c3ccc(S(=O)(=O)N4CCOCC4)cc3)no2)CC1	17	0.4	18	0.8	62*	-2
COc1ccc(OC)c(N(CC(=O)NC2CC2)S(=O)(=O)c2ccc(C)cc2)c1	4	0.2	84*	0.2	80*	-3
COc1ccc(-c2noc(CCC(=O)NC3CCCCC3)n2)cc1OC	2	0.2	87*	0.1	79*	9
O=C(Nc1ccc(Br)cc1)c1ccc(CSC2=NCCS2)cc1	34*	0.6	19	0.8	35	2
O=C(Nc1ccccc1Cl)c1cccc(NS(=O)(=O)c2ccccc2)c1	20	0.2	89*	0.1	75*	-11
O=C(N=NC(=O)c1ccc2c(O)n(C3CCCCC3)c(O)c2c1)c1cccnc1	-5	0.8	24	0.8	22	1
COc1ccc(S(=O)(=O)N2Cc3ccccc3CC2C(=O)Nc2ccc3c(c2)OCO3)cc1 (configuration not stated)	-3	0.4	85*	0.2	62*	12
CCN(CC)S(=O)(=O)c1cccc(C(=O)Nc2nncs2)c1	6	0.7	22	0.8	29	4
C=C(C)CN(CC)C(=O)CSc1nc2ncc(Cl)cc2[nH]1	-6	0.6	92*	0.1	39	0
O=C(Nc1cccc(Br)c1)c1ccc(CSc2ccccc2)cc1	-6	1.1	-21	1.2	-14	19
O=C(/C(=C/O)N=Nc1ccc(Cl)cc1)c1ccncc1	7	0.5	66*	0.3	46	19
CCN(CC)CCCNC(=O)c1cc(-c2ccc(O)cc2)on1	-1	2.3*	0	1	-129	-7
Cc1ccc(NC(=O)c2ccc(-c3nn(C)c(=O)c4ccccc34)cc2)cc1	-3	0.4	25	0.7	57*	3
Cc1ccc(OCc2ccc(C(=O)Nc3c(C)nn(Cc4c(F)c(F)c(F)c(F)c4F)c3C)o2)c([N+](=O)[O-])c1	39*	0.4	57*	0.4	57*	-6
COC(=O)c1ccc(C2C(Oc3ccc(OC)cc3)C(=O)N2CCc2ccc(F)cc2)cc1 (configuration not stated)	8	0.7	56*	0.4	25	7
SMILES	PostGolgi ctrl	CYP2C9 activ	CYP2C19 inh	CYP2C19 act	CYP2C9 inh	PostGolgi yeast
Clc1ccc(Oc2nc(N3CCOCC3)nc(N3CCOCC3)n2)cc1	16	1	2	1	4	3
O=C(CCc1nc2ccccc2c(=O)[nH]1)NC1CCN(Cc2ccccc2)CC1	-5	0.8	10	0.9	23	-1
CCc1nc(N)c(C#N)c(-c2ccc(OC)c(OC)c2)c1C	17	1.1	-5	1.1	-11	8
COc1cccc(C(=O)Oc2cc3c4c(c2)C(C)=CC(C)(C)N4C(=O)C3=O)c1	16	1.3	-5	1.1	-27	1
O=C(Nc1ccccc1C(F)(F)F)N1CCN(c2ccc3nncn3n2)CC1	-5	0.3	32	0.7	72*	-1
COc1ccc(CCNC(=O)c2oc3ccc(S(=O)(=O)N4CCOCC4)cc3c2C)cc1OC	5	0.3	33	0.7	73*	9
CC1CCCC2(C1)NC(=S)c1c(sc3c1CCCC3)N2 (configuration not stated)	3	0.9	20	0.8	5	-1
Clc1ccc(C2CC(c3ccccc3)Nc3ncnn32)cc1 (configuration not stated)	9	0.7	75*	0.2	32	1
Cc1ccc2[nH]c(=O)c(CN(Cc3cccnc3)Cc3nnnn3CCN3CCOCC3)cc2c1	12	0.8	27	0.7	16	3
CCn1c(SCC(=O)Nc2cccc(OC)c2)nnc1-c1ccc(Cl)cc1	9	1.1	0	1	-6	-8
CCOc1ccc(C(C)NC(=O)CCC(=O)O)cc1 (configuration not stated)	-1	0.9	2	1	8	1
Cc1cc(C(=O)COc2cccc(-n3cnnn3)c2)c(C)n1-c1ccccc1	19	0.8	86*	0.1	22	-3
O=C(O)C(=O)/C(=C\c1ccccc1)c1ccc2ccccc2n1	6	0.8	15	0.9	17	-2
N#Cc1nc(Cc2cccc3ccccc23)oc1NCCN1CCOCC1	12	1.1	-11	1.1	-8	0
Cc1ccccc1S(=O)(=O)Cc1ccc(C(=O)NCc2cccs2)o1	18	0.6	40	0.6	44	-4
Cn1c(NC(=O)c2ccc(Cl)cc2)c(-c2ccccn2)c(=O)c2ccccc21	-4	0.9	16	0.8	9	-2
COc1ccc(S(=O)(=O)Cc2ccc(C(=O)N3CCN(c4ccccc4)CC3)o2)cc1	2	0.3	28	0.7	66*	2
O=C(c1c(Cl)nc2sccn12)N(C(=O)c1c(Cl)nc2sccn12)c1ccc(Cl)cn1	22	0	100*	0	100*	-11
Clc1ccccc1-c1nc(-c2cccnc2)no1	2	0.9	36	0.6	13	0
Cc1ccc(O)c(C(=O)c2cnn(C(=O)Cc3csc(C)n3)c2)c1	-5	0.2	28	0.7	77*	1
CCC(CO)n1cnnc1-c1ccncc1 (configuration not stated)	0	0.8	-14	1.1	16	5

Assay outcomes: PubChem, several laboratories
